# Test results as given in PubChem BioAssay AID624256 (NMMLSC, 2012).
# The campaign covered roughly 360,000 compounds. About 3,700 (1%) were called active. Inconclusive results (about 2%) are left out.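 Rule for the calls: active = normalized GFP-positive differentiation at or above the plate's own cutoff, the solvent-only control mean plus 3 SD; inconclusive = no clear call, values can overlap the other calls; inactive = the rest.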 The list comes from a sample in which actives are over-represented; it also holds similar structures and randomly drawn compounds. Where a SMILES comes first, the peptide text is derived from it. The star is where a group is joined. OPac = O=C(CO*)c1ccccc1; Bz = O=C(c1ccccc1)*
# Test: induction of myeloid progenitor differentiation, primary screen, cell-based, flow cytometry, MLPCN library (AID 624256);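 for GFP+ MAC1+ double positive: cells exposed to compound for four days before flow analysis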;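 for normalized GFP-positive differentiation: cells exposed to compound for four days before flow analysis; 0% = DMSO wells and 100% = fulvestrant positive control at 5 µM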
# Settings: ER-HoxA9 myeloid progenitors, lysozyme-GFP differentiation, at 10 µM; GFP+ MAC1+ double positive: measured here: differentiation confirmed by MAC1 staining, stronger effect = higher value; normalized GFP-positive differentiation: stronger effect = higher value
Compound,GFP+ MAC1+ double positive,outcome,normalized GFP-positive differentiation
CCCCn1c(N)c(N(CC)C(=O)c2ccc(N(C)S(=O)(=O)c3ccc(C)cc3)cc2)c(=O)[nH]c1=O,1.1%,inactive,
O=C(CN1CCOC1=O)N1CCCC(Nc2ccc(F)c(F)c2)C1 (stereo not given),3.1%,inactive,
O=C(Nc1cccc(Cc2ccccc2)c1)Nc1ccc2nc([C@@H]3O[C@H](CO)[C@@H](O)[C@H](O)[C@H]3O)[nH]c2c1,2.9%,inactive,
C#Cc1ccc(NC(=O)C2(C)CCN2C(=O)Cc2ccc(-c3ccccc3)cc2)cc1 (stereo not given),0.8%,inactive,
CN1C[C@@H](CO)O[C@@H](n2cnc3c(N4CCN(CCO)CC4)ncnc32)C1,1.5%,inactive,
CCCCc1c(-c2ccc(Cl)cc2)ncn1CCc1ccccc1OC,2.2%,inactive,
CCCc1cc(-c2n[nH]c(=S)n2Cc2ccccc2)cs1,5.8%,inactive,
C[C@@H]1CC2=C(C(=O)OC(C)(C)O2)[C@@H](C2CC2)O1,0.7%,inactive,
Cc1ccc(Cc2c(-c3ccc(Cl)cc3)nc3c4ccccc4ccn23)cc1,0.4%,inactive,
Cc1[nH]c2ccccc2c1C(=O)COC(=O)c1c(-c2ccccc2)noc1C,0.6%,inactive,
COC(=O)[C@@]1(Sc2ccc(C)cc2)CC(=O)N(c2cccc(SC)c2)[C@@H]1c1ccccc1,0.4%,inactive,
CC(C)(C)NC(=O)NC(=O)COC(=O)CCC1CCCCC1,0.5%,inactive,
COc1ccc(-c2cc3c(c4c2ccn4C)C2CCC3C2)cn1 (stereo not given),1.4%,inactive,
O=S1(=O)CC(N2CCN(CCO)CC2)CN1Cc1cn(Cc2ccc(Cl)cc2)nn1 (stereo not given),1.6%,inactive,
CC(=O)c1ccc(S(=O)(=O)N2CCN(c3nc4c(C)c(C)ccc4cc3C#N)CC2)cc1,0.3%,inactive,
CCc1nc2c(OCc3ccc(Cl)cc3Cl)cccn2c1N(C)C(=O)C(C)C,1.8%,inactive,
NCCCNC(=S)NCCCN(Cc1ccc(Cl)cc1)c1ccc(Br)cn1,0.9%,inactive,
CCCOc1ccc(C2=CSC3=NCCN23)cc1Cl,0.8%,inactive,
COc1ccccc1Cc1c(-c2ccc(Cl)cc2)nc2c3ccccc3ccn12,0.5%,inactive,
COc1ccc([C@H]2CC(=O)C[C@@H](CCn3cc(CC4CCCC4)nn3)O2)cc1,0.4%,inactive,
O=C(O)c1ccc(NN=CC2=C(N3CCOCC3)/C(=C/c3ccccc3)CC2)cc1,0.1%,inactive,
N#CC1=C(N)Oc2cc(N)ccc2C1c1ccccc1 (stereo not given),0.2%,inactive,

Compound,GFP+ MAC1+ double positive,outcome,normalized GFP-positive differentiation
O=C(C(=O)N1CCC(c2ccccc2)CC1)c1ccccc1,2.1%,inactive,
O=C(CNC(=O)c1ccccc1)NCC(=O)OCC(=O)c1ccccc1 (Bz-Gly-Gly-OPac),0.2%,inactive,
CCN(CC)CCN(C)C(c1ccnc2ccccc12)c1nnnn1-c1ccc2c(c1)OCCO2 (stereo not given),2.1%,inactive,
O=C(Nc1ccc(F)cc1)C(CCc1ccccc1)N1CCN(CC(=O)N2CCCC2)CC1 (stereo not given),1.3%,inactive,
COc1ccc(CCNC(=O)/C(C#N)=C2\N=C(NC(=O)c3cccs3)c3ccccc32)cc1,0.9%,,28.9% (active)
CCCCCCCCN1C(=O)[C@H](CC(=O)NCc2cccc3ccccc23)C[C@@]2(C(=O)OC)CCCCC=C12,1.4%,inactive,
CCOC(=O)C1=CC[C@@H](c2ccncc2)N(S(=O)(=O)c2ccc(C)cc2)C1,1.2%,inactive,
CC(=O)Nc1cccc(-c2cc(NC=O)c3ncc(-c4ccc(F)c(Cl)c4)n3c2)c1,1.3%,inactive,
Cc1ccc(-n2nc3cc(C)c(NC(=O)c4cccnc4)cc3n2)cc1,5.5%,,15.8% (active)
COc1ccc(CN2CCC(C)(Oc3cccc(F)c3)C2)c2ccccc12 (stereo not given),0.4%,inactive,
COc1ccccc1CNC(=O)C1CCN(c2nc3ccccc3o2)CC1,4.6%,,9.06% (active)
CCOC(=O)N1CCN(C(=O)C[C@@H]2C[C@@]3(C(=O)OC)CC(C)(C)CC=C3N(Cc3ccco3)C2=O)CC1,1.2%,inactive,
Cc1cc(C)n2c(Nc3c(C)cccc3C)c(CCc3ccccc3)nc2n1,0.8%,inactive,
O=C(Cc1ccccc1)Nc1ccc(C(=O)Nc2ccccc2C(=O)O)cc1,1.7%,inactive,
Cc1ccc2[nH]c(=O)c(-c3nc4c(C)cccn4c3NCc3ccco3)cc2c1,0.8%,inactive,
CCC(C(=O)NC(C)(C)C)n1c(-c2ccccc2)nc2ccccc21 (stereo not given),2%,inactive,
CCOC(=O)/C=C/C(=O)OCC(=O)NC(c1ccccc1)c1ccccc1,0.4%,inactive,
O=C(NNC(=S)NCc1ccco1)C(c1ccccc1)c1ccccc1,5.5%,,175% (active)
Cc1ccc(C(=O)Cc2nnc(C)s2)cc1,0.7%,,113% (active)
Cc1ccc(-c2c(N)nc3ncccn23)cc1,1.5%,inactive,
CCCCCCCCN1C(=O)[C@H](CC(=O)NCC23CC4CC(CC(C4)C2)C3)C[C@@]2(C(=O)OC)CCCCC=C12,1%,inactive,
CCc1ccc([C@@H]2CC(=O)[C@@H]3CN(S(=O)(=O)c4ccc(C)cc4)[C@H](c4ccc(Cl)cc4)C[C@@H]3N2S(=O)(=O)c2ccc(C)cc2)cc1,1.2%,inactive,

Compound,GFP+ MAC1+ double positive,outcome,normalized GFP-positive differentiation
CN(C)CCCOc1ccc(-c2ccc3nccn3c2)cn1,0.4%,inactive,
Cc1cc(C)n(C(=O)c2ccc(C)c(S(=O)(=O)N3CCOCC3)c2)n1,3.4%,,11% (active)
CC(OC(=O)c1ccc(Cl)cc1O)C(=O)NCCC1=CCCCC1 (stereo not given),0.3%,inactive,
C#CCNC(=O)C[C@@H]1C[C@@]2(C(=O)OCC)CCCC=C2N(Cc2ccco2)C1=O,1.5%,inactive,
CC1CCCCC1NC(=O)COC(=O)Cc1ccc(Cl)cc1 (stereo not given),1.4%,inactive,
Cc1cccc(CNC(=O)c2sc(=O)n(Cc3ccccc3C)c2C)c1,4.1%,inactive,
CSc1ccc(CN2CCC2(C)C(=O)Nc2ccc(C)c(O)c2)cc1 (stereo not given),0.4%,inactive,
CCc1noc(C)c1C(=O)N1CCCC(N2CCN(c3ccc(F)cc3)CC2)C1 (stereo not given),5.3%,,46.7% (active)
CCOC1=C2[C@@H](CN(S(=O)(=O)c3ccc(C)cc3)[C@H]2c2ccccc2F)[C@H]2C(=O)N(Cc3ccccc3)C(=O)[C@H]2C1,1.5%,inactive,
Cc1cc2oc3ccc(NCCC4CCCN4C)cc3c(=O)c2cc1C (stereo not given),6.6%,,73.2% (active)
Cc1ccc(S(=O)(=O)c2nc(NCCCn3ccnc3)sc2Cl)cc1,0.5%,inactive,
COC(=O)[C@]12CCCCC=C1N(Cc1cccc3ccccc13)C(=O)[C@H](CC(=O)N1CCOCC1)C2,0.7%,inactive,
O=C(Nc1ccc(F)cc1)Nc1nnc([C@H]2C[C@H](O)[C@@H](CO)O2)s1,0.6%,inactive,
CCc1ccc(CN(C)C(=O)CCc2nnc(-c3ccc(-c4ccccc4)cc3)o2)nc1,0.1%,inactive,
CCc1noc(C)c1C(=O)OCC(=O)c1ccc(NC(=O)CC(C)C)cc1,1.1%,inactive,
CCOC(=O)CSc1nnc(CNC(=O)c2cccs2)n1-c1ccccc1,1.4%,inactive,
CCCCCCCNC(=O)C1(CC2CC(c3cccc(Br)c3)=NO2)CCN(C(=O)c2cc(OCC)c(OCC)c(OCC)c2)CC1 (stereo not given),7.1%,,26.1% (active)
Cc1cccc(CC2(O)C(=O)Nc3ccccc32)n1 (stereo not given),29.8%,,367% (active)
CC1Cc2ccccc2N1S(=O)(=O)c1cccc(C(=O)NCC(c2ccco2)N2CCCC2)c1 (stereo not given),1.4%,,21.5% (active)
CCC(=O)c1ccc(OCC(=O)OCC(=O)N2CCc3ccccc3C2)cc1,0.4%,,6.6% (active)
CN1/C(=c2/s/c(=C3/C(=O)N(c4ccccc4)NC3=Nc3ccccc3)n(C)c2=O)C(C)(C)c2ccccc21,13.2%,,200% (active)
COc1ccc(C2C3=C(CCCC3=O)N(CC(=O)O)C3=C2C(=O)CCC3)cc1,17.3%,,322% (active)

Compound,GFP+ MAC1+ double positive,outcome,normalized GFP-positive differentiation
CCN1C(=O)[C@@H]2[C@@H]3CN(S(=O)(=O)c4ccccc4C)[C@@H](c4ccc(Cl)cc4)[C@@H]3C(=O)C[C@@H]2C1=O,0.5%,inactive,
CCOC(=O)N1CCN(C(=O)c2ccc3c(=O)n(CCc4ccc(OC)c(OC)c4)c(=O)[nH]c3c2)CC1,6.8%,,56% (active)
CN1OC[C@@H]2CN(C(=O)C(C)(C)C)[C@H](c3ccc(-n4ccnc4)cc3)C[C@@H]21,0.2%,inactive,
CCOP(=O)(OCC)C(Cc1ccccc1)N=C(c1ccccc1)c1ccccc1 (stereo not given),1%,inactive,
Cc1ccc(S(=O)(=O)NC(=O)COc2ccccc2C)cc1,0.4%,inactive,
COC(=O)COc1ccc2c(c1C)O/C(=C\c1ccco1)C2=O,0.6%,inactive,
O=C1Nc2cc(C(=O)N3CCN(c4ccc(F)cc4)CC3)ccc2NC1CSCc1cccc(F)c1 (stereo not given),10.1%,,56.9% (active)
CCN1C[C@@H]2[C@@H]3C(=O)N(Cc4ccccc4)C(=O)[C@@H]3[C@](C)(C1=O)N2C(=O)c1ccc(C(C)(C)C)cc1,1.2%,inactive,
COC(=O)[C@]12CCCCC=C1N(Cc1ccc3c(c1)OCO3)C(=O)[C@H](CC(=O)NCc1cccs1)C2,0.4%,inactive,
COc1ccccc1C(=O)N/C(=C/c1ccco1)C(=O)Nc1ccc(C(=O)O)cc1,1.5%,inactive,
CCC(C)CN1C(=O)CSCC1(C)C(=O)NCc1ccccc1 (stereo not given),1.5%,inactive,
Cc1ccc(CSCC(=O)N(C)CC(=O)Nc2cccc(F)c2)cc1,1.2%,inactive,
COc1ccc2c(c1)c1ncn(Cc3ccccn3)c(=O)c1n2C,0.7%,inactive,
O=C(CCC(=O)c1ccccc1)NCc1cccc(C(F)(F)F)c1,0.7%,inactive,
NC(c1csc(NC(=O)Nc2cccc(C(F)(F)F)c2)n1)C1CCCCC1 (stereo not given),1.4%,inactive,
Nc1cccc(-c2cncc(N3CCN(Cc4ccccn4)CC3)n2)c1,0.8%,inactive,
O=[N+]([O-])c1ccccc1Nc1ccc(O)cc1,0.4%,inactive,
CC(C)n1cnc2c(NCc3ccccc3)cc(OCC3CCN(C)CC3)cc21,8.3%,,28.4% (active)
COCCNC(=O)C1C(=O)Nc2ccccc2C(=O)N1c1ccc2c(c1)OCCO2 (stereo not given),3.1%,inactive,
